{"source": "PubChem BioAssay AID1566", "about": "(Sanford-Burnham Center for Chemical Genomics, 2009)", "note": "Among all 290,000 compounds or so, about 1,800 (0.62%) were called active. No stated cut-off is given here; in the data, active means inhibition above about 50%; inactive means the rest. What follows is part of a selection rich in actives, with near analogues and random picks from the rest.", "data": [{"experiment": "inhibition of NOD2-driven NF-kB reporter – cell-based, luminescence, uHTS, HEK293 (AID 1566)", "settings": "HEK293 NOD2/NF-kB luciferase reporter, at 4 µM, active compounds read high", "values": [{"smiles": "c1ccc(-c2noc(-c3ccc4ccccc4c3)n2)nc1", "inhibition": "45% (inactive)"}, {"smiles": "O=C(c1ccco1)N1CCCC(c2nc3c(nnn3Cc3c(Cl)cccc3Cl)c(=O)[nH]2)C1", "note": "(configuration not stated)", "inhibition": "-43.2% (inactive)"}, {"smiles": "O=C(O)c1ccccc1C(=O)Nc1ccc(Oc2cccc3ccccc23)cc1", "inhibition": "61.3% (active)"}, {"smiles": "O=C(N/N=C/c1ccc2c(c1)OCO2)c1ccc2c(c1)OCO2", "inhibition": "-137% (inactive)"}, {"smiles": "Cc1ccc2nc(-c3ccccc3)cn2c1", "inhibition": "26.7% (inactive)"}, {"smiles": "CCOCCCn1cnc2c(c1=O)c1nc3ccccc3nc1n2-c1ccc(C)cc1", "inhibition": "24.1% (inactive)"}, {"smiles": "CCOc1ccc(C(=O)CCC(=O)O)cc1", "inhibition": "16% (inactive)"}, {"smiles": "OCCNc1ncnc2ccc(Br)cc12", "inhibition": "23% (inactive)"}, {"smiles": "O=C(COc1ccccc1)Nc1cc(C(F)(F)F)ccc1N1CCCC1", "inhibition": "24.5% (inactive)"}, {"smiles": "CC(=O)N/C(N)=N/c1nc2cc(C)ccc2o1", "inhibition": "-93.3% (inactive)"}, {"smiles": "Cc1cc2ncc(C(=O)Nc3ccsc3C(=O)O)c(C)n2n1", "inhibition": "20.1% (inactive)"}, {"smiles": "COc1cc(NC(C)=O)ccc1-c1cc2ccccc2oc1=O", "inhibition": "-3.4% (inactive)"}, {"smiles": "Cc1ccc2[nH]c(C)c(/C=C/c3cc[n+](C)cc3)c2c1", "inhibition": "29.1% (inactive)"}, {"smiles": "COc1cc(OC)c(OC)cc1/C=C1/Cc2ccccc2C1=O", "inhibition": "26.6% (inactive)"}, {"smiles": "O=C1c2cc(F)ccc2-n2c1nc1ccccc1c2=O", "inhibition": "63.4% (active)"}, {"smiles": "Cc1cc(C(=O)N/N=C/c2ccc([N+](=O)[O-])o2)c(C)o1", "inhibition": "35.5% (inactive)"}, {"smiles": "Cc1occc1C(=O)n1nnc2ccccc21", "inhibition": "7.3% (inactive)"}, {"smiles": "N#Cc1c(-c2ccc(Cl)cc2)cc(-c2ccccc2)nc1SCC(=O)O", "inhibition": "26% (inactive)"}, {"smiles": "Cc1ccc(C)c(-n2c(-c3ccc4c(c3)OCO4)n[nH]c2=S)c1", "inhibition": "13.9% (inactive)"}, {"smiles": "Cc1ccc(C2=NN(C(=O)CCl)C(c3ccco3)C2)o1", "note": "(configuration not stated)", "inhibition": "-44.2% (inactive)"}, {"smiles": "COc1ccc(CS(=O)(=O)/C(Cl)=C(/Cl)C(=O)Nc2ccc(OC)nc2)cc1", "inhibition": "79.2% (active)"}, {"smiles": "COCCNC(=S)N1CCN(c2nc(-c3ccc(Cl)cc3)cs2)CC1", "inhibition": "35.9% (inactive)"}, {"smiles": "CCCCc1c(C)c(C#N)c2nc3ccccc3n2c1Cl", "inhibition": "-34.2% (inactive)"}, {"smiles": "C=CCSc1nc2ccccc2n1Cc1nnc(-c2cccs2)o1", "inhibition": "8.9% (inactive)"}, {"smiles": "O=C(CCS(=O)(=O)c1ccccc1)NC12CC3CC(CC(C3)C1)C2", "inhibition": "-42.4% (inactive)"}, {"smiles": "CC1(C)CC(N2CCCCC2)=CC(=[N+]2CCCCC2)C1", "inhibition": "44.9% (inactive)"}, {"smiles": "CS(=O)(=O)N(CC(=O)Nc1cccc(Cl)c1)c1ccccc1Cl", "inhibition": "-11.8% (inactive)"}, {"smiles": "Clc1ccc(C2[C@H]3CN(Cc4ccc(-c5ccccc5)cc4)[C@H](c4ccccc4)C34CC2(c2ccccc2)C4)cn1", "note": "(some centres not stated)", "inhibition": "6.2% (inactive)"}, {"smiles": "O=C(O)CCC(=O)N1N=C(c2ccco2)CC1c1cccs1", "note": "(configuration not stated)", "inhibition": "12.1% (inactive)"}, {"smiles": "Cc1ccc(S(=O)(=O)NCc2ccc(C(=O)N3CCCC3)cc2)cc1", "inhibition": "-3.3% (inactive)"}, {"smiles": "CC1=C([N+](=O)[O-])C(c2ccccc2Cl)NC(=O)N1C", "note": "(configuration not stated)", "inhibition": "14.3% (inactive)"}, {"smiles": "Cc1sc(NC(=O)c2cccc([N+](=O)[O-])c2)c(C(N)=O)c1-c1ccc(C(C)(C)C)cc1", "inhibition": "7.8% (inactive)"}, {"smiles": "O=C(CCCn1c(=S)[nH]c2cc3c(cc2c1=O)OCO3)N1CCN(c2ccccc2)CC1", "inhibition": "12.2% (inactive)"}, {"smiles": "Cc1ccc(OC(=O)COc2ccccc2C)c(-n2nc3ccccc3n2)c1", "inhibition": "3% (inactive)"}, {"smiles": "COCc1ccc(CN2CCC(C(=O)Nc3cccc(-c4cscn4)c3)CC2)o1", "inhibition": "7.2% (inactive)"}, {"smiles": "COc1ccc(S(=O)(=O)Nc2nc3ccccc3nc2Nc2ccc3c(c2)OCO3)cc1", "inhibition": "25.7% (inactive)"}, {"smiles": "Cc1cc(C)c(S(=O)(=O)Nc2cc(SCC(=O)O)c(O)c3ccccc23)cc1C", "inhibition": "29.2% (inactive)"}, {"smiles": "COC(=O)COc1ccc(S(=O)(=O)N2CCCCC2)cc1[N+](=O)[O-]", "inhibition": "4.8% (inactive)"}, {"smiles": "Cc1cc(C(=O)COC(=O)c2ccc3c(c2)OCO3)c(C)n1Cc1cccs1", "inhibition": "-8.7% (inactive)"}, {"smiles": "O=C(C1=C(O)C(=O)N(c2nccs2)C1c1ccccc1)c1cc2ccccc2o1", "note": "(configuration not stated)", "inhibition": "-20.5% (inactive)"}, {"smiles": "COc1cc2c(cc1OC)C(COc1ccc([N+](=O)[O-])cc1)N(C(C)=O)CC2", "note": "(configuration not stated)", "inhibition": "60.6% (active)"}, {"smiles": "CCOCCCNS(=O)(=O)c1ccc(NC(=O)c2ccccc2)cc1", "inhibition": "11.3% (inactive)"}, {"smiles": "O=C(CN1CCN(C(c2ccccc2)c2ccccc2)CC1)Nc1ccc(N2CCOCC2)cc1", "inhibition": "6.9% (inactive)"}, {"smiles": "CCOCCCNC(=O)C(NC(=O)CNC(C)=O)c1ccc(C)cc1", "note": "(configuration not stated)", "inhibition": "3.7% (inactive)"}, {"smiles": "COc1ccc(-n2c(C)cc(/C=C3\\SC(=S)NC3=O)c2C)cc1", "inhibition": "-195% (inactive)"}, {"smiles": "O=C(Nc1nnc(S(=O)(=O)N2CCCCC2)s1)c1ccc(Cl)cc1", "inhibition": "47.8% (inactive)"}, {"smiles": "COC(=O)C1=C(C(=O)OC)[C@@H]2N(C)c3ccc(OC)cc3[C@@]23C[C@@H](C(=O)OC)N(C(=O)C2CCC2)C3=N1", "inhibition": "-5.5% (inactive)"}, {"smiles": "O=C(N/N=C/c1cccc2ccccc12)c1cc(C2CC2)[nH]n1", "inhibition": "10.5% (inactive)"}, {"smiles": "CCCc1cc(C(=O)Nc2ccc(C(=O)c3ccc(C)cc3)cc2)n(C)n1", "inhibition": "23.6% (inactive)"}, {"smiles": "CN(c1ccc2nc3ccccc3c(=O)n2n1)C1CCCCC1", "inhibition": "79% (active)"}, {"smiles": "Cc1sc2ncnc(NCC(O)c3ccccc3)c2c1C", "note": "(configuration not stated)", "inhibition": "40.2% (inactive)"}, {"smiles": "CCOC(=O)CSc1nc(Nc2ccc3c(c2)OCO3)c2ccccc2n1", "inhibition": "85.7% (active)"}, {"smiles": "COC(=O)COc1ccc(S(=O)(=O)Nc2cc([N+](=O)[O-])ccc2C)cc1", "inhibition": "8.7% (inactive)"}, {"smiles": "O=C(/C=C/c1cn(-c2ccccc2)nc1-c1cccnc1)c1ccco1", "inhibition": "-74.6% (inactive)"}, {"smiles": "Cc1ccc(C(=O)O/N=C(\\N)c2ccccn2)cc1", "inhibition": "-94.8% (inactive)"}, {"smiles": "N/C(=N\\OC(=O)c1ccccc1)c1ccccn1", "inhibition": "-52.6% (inactive)"}, {"smiles": "O=C(CN1CCCCCCC1)N/N=C/c1ccc([N+](=O)[O-])o1", "inhibition": "67.4% (active)"}, {"smiles": "COc1ccccc1NC1=C(C)C(=O)CC1", "inhibition": "5.8% (inactive)"}, {"smiles": "C=CCn1c(CSCc2ccccc2)nnc1SCC(=O)N1CCN(c2ccccc2)CC1", "inhibition": "0.4% (inactive)"}, {"smiles": "COc1ccc(N2CCN(C(=O)c3nc4nc(C)cc(C)n4n3)CC2)cc1", "inhibition": "7.4% (inactive)"}, {"smiles": "Cc1nn(-c2ccccc2Cl)c(Cl)c1/C=N/Nc1cccc(C(=O)O)c1", "inhibition": "-183% (inactive)"}, {"smiles": "CCCCCCn1c(NCC)nc2c1c(=O)n(C)c(=O)n2C", "inhibition": "30% (inactive)"}, {"smiles": "CCCCNC(=O)c1cn(CC)c2ccc(S(=O)(=O)N3CCCCCC3)cc2c1=O", "inhibition": "-6.4% (inactive)"}, {"smiles": "Cc1ccc(S(=O)(=O)NCCNC(=O)c2ccccc2)cc1", "inhibition": "-8% (inactive)"}, {"smiles": "Nc1cc(=O)[nH]c(SCc2ccccc2Cl)n1", "inhibition": "23.4% (inactive)"}, {"smiles": "CCN(CC)c1ccc(S(=O)(=O)N2CCOCC2)cc1NC(=O)CN1CCN(Cc2ccccc2)CC1", "inhibition": "-7.9% (inactive)"}, {"smiles": "Cc1cc(/C=c2\\sc3nc4ccccc4n3c2=O)c(C)n1-c1ccc(C(=O)O)cc1", "inhibition": "-0.4% (inactive)"}, {"smiles": "O=C(NCCn1ccc2ccccc21)c1ccc(S(=O)(=O)N2CCCCC2)cc1", "inhibition": "-4.3% (inactive)"}, {"smiles": "Cc1ccc(C)c(S(=O)(=O)N2CCCOC2CNC(=O)C(=O)NCc2ccncc2)c1", "note": "(configuration not stated)", "inhibition": "11.8% (inactive)"}, {"smiles": "CCOC(=O)C(=CNc1ccc(C#N)cc1)C(=O)OCC", "inhibition": "8.2% (inactive)"}, {"smiles": "CC(=O)Nc1cccc(NC(=O)CSc2nnc(NC(=O)C3CC3)s2)c1", "inhibition": "2.1% (inactive)"}, {"smiles": "CN(C)S(=O)(=O)c1ccc(Nc2nc(C3CC3)nc3c2nnn3Cc2ccccc2Cl)cc1", "inhibition": "58.7% (active)"}, {"smiles": "CS(=O)(=O)Nc1ccccc1C(=O)NCCSCc1ccccc1", "inhibition": "-4.8% (inactive)"}, {"smiles": "Cc1ccc(C(=O)N/C(=C\\c2ccc(-c3ccccc3[N+](=O)[O-])o2)C(=O)NCCCN(C)C)cc1", "inhibition": "49.4% (inactive)"}, {"smiles": "O=C(Cc1ccc([N+](=O)[O-])cc1)N/N=C/c1ccc([N+](=O)[O-])o1", "inhibition": "33.1% (inactive)"}, {"smiles": "O=C(COc1ccc(Cl)cc1Cl)Nc1ccccc1NS(=O)(=O)c1cccs1", "inhibition": "25.1% (inactive)"}, {"smiles": "O=C(NCCc1ccccn1)c1ccc(OC2CCN(Cc3ccccn3)CC2)cc1", "inhibition": "6.5% (inactive)"}, {"smiles": "Cc1oc(-c2ccc3c(c2)OCCO3)cc1C(=O)NCC(=O)O", "inhibition": "18% (inactive)"}, {"smiles": "O=C(NNc1ccc(F)cc1)c1c(F)cccc1Cl", "inhibition": "-2.7% (inactive)"}, {"smiles": "COc1ccc(/C=N/n2c(C)nc3ccccc3c2=O)cc1", "inhibition": "-11.4% (inactive)"}, {"smiles": "CCCc1cc(=O)n2nc(N3CCC(C(=O)N4CCN(c5cccc(OC)c5)CC4)CC3)sc2n1", "inhibition": "40.5% (inactive)"}, {"smiles": "CC(=O)Nc1cccc(S(=O)(=O)N2CCCCCC2)c1", "inhibition": "2.3% (inactive)"}, {"smiles": "CCS(=O)(=O)N1CCN(C(=O)c2cccc(OC)c2)CC1", "inhibition": "14.1% (inactive)"}, {"smiles": "O=C(NCC1OCCc2ccccc21)c1ccc(NC(=O)c2cccc(Br)c2)cc1", "note": "(configuration not stated)", "inhibition": "2.8% (inactive)"}, {"smiles": "COc1ccc(Cl)cc1NC(=S)Nc1ccccc1C", "inhibition": "0.6% (inactive)"}, {"smiles": "COc1ccc(-c2noc(CN3CCOCC3)n2)cc1OC", "inhibition": "-8.7% (inactive)"}, {"smiles": "CCCCN=C1NN=C(c2ccc3c(c2)OCCO3)CS1", "inhibition": "-57.3% (inactive)"}, {"smiles": "COc1ccc(F)cc1CN1CCN(c2ncnc3scc(-c4ccccc4)c23)CC1", "inhibition": "19.8% (inactive)"}, {"smiles": "CCc1nnc(NC(=O)CSc2nc(C)cc(C)c2C#N)s1", "inhibition": "-111% (inactive)"}, {"smiles": "O=C(CNC(=O)C1COc2ccccc2O1)N/N=C/c1ccc(O)cc1O", "note": "(configuration not stated)", "inhibition": "8.2% (inactive)"}, {"smiles": "Cc1sc2ncnc(NCC(O)c3ccc([N+](=O)[O-])cc3)c2c1C", "note": "(configuration not stated)", "inhibition": "51.7% (active)"}, {"smiles": "COc1ccccc1NC(=O)CN1CCCCC1", "inhibition": "-4.7% (inactive)"}]}]}
